Screening data from PubChem BioAssay.
NIH3T3 tox: Cytotoxic Profiling in NIH 3T3 Cell Line of Diverse Libraries Using Quantitative High-Throughput Screening. AID 1345082, 2018. hit rate 4.3% among 94,000. Potency, µM (highest dose often 96.7 µM), most hits filed as inhibitors. NIH 3T3 viability, CellTiter-Glo ATP luminescence, 48-72 h; also: nearly all actives have a fitted effect of over 55% in size
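ATP-dependent luminescence (CellTiter-Glo) served as the viability signal for NIH 3T3 cells treated with compound for 48 or 72 hr at 37 °C.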
FLuc inh: Firefly luciferase inhibition profiling of diverse chemical library using quantitative high-throughput screening; purified P. pyralis luciferase, luminescence, biochemical; Luciferin 4-monooxygenase (Photinus pyralis), P08659; hit rate 2.5% among 76,000; Potency, µM (titrated, usually from 115 µM), hits mostly inhibitors; also: nearly all actives have a fitted effect of over 65% in size
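Purified P. pyralis luciferase (10nM final) in 50mM Tris acetate pH 7.5, 10mM Mg acetate, 0.01% Tween-20, 0.05% BSA with 10uM D-luciferin and 10uM ATP. Compounds titrated qHTS. Luminescence imaged on CCD.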
HEK cytotox: Cytotoxic Profiling in HEK 293 Cell Line of Diverse Libraries Using Quantitative High-Throughput Screening | AID 1345083, 2018 | hit rate 6.6% among 94,000 | Potency, µM (top dose mostly 115 µM), actives largely listed as inhibitors | HEK 293 viability, ATP luminescence (CellTiter-Glo), 48-72 h; also: nearly all actives have a fitted effect of over 60% in size
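HEK 293 cells at 250 cells/well were exposed to compounds by pintool transfer for 48 or 72 hr at 37 degree Celsius, 5% CO2. Viability was read as ATP-coupled luminescence with CellTiter-Glo after 10 min at room temperature.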
GPT2 inh: Primary qHTS assay for inhibitors of Glutamate pyruvate transaminase 2 (GPT2); Recombinant GPT2, coupled pyruvate oxidase/HRP Amplex Red fluorescence; Potency, µM (highest dose often 57.7 µM), hits mostly inhibitors; hit rate 0.25% among 100,000; also: nearly all actives have a fitted effect of over 60% in size
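Fluorescence read-out: pyruvate from GPT2 turnover coupled to pyruvate oxidase, HRP and Amplex Red (0.2mM ThPP, 0.2U/mL PO and HRP, 50uM Amplex final). Substrates 250uM a-KG, 2mM L-alanine; enzyme 10ng/uL; 30 min RT.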
hNpr1 antagonist: Natriuretic polypeptide receptor (hNpr1) antagonism - Primary qHTS; Atrial natriuretic peptide receptor 1 (Homo sapiens), P16066; HEK293 hNpr1 GloSensor cGMP, ANP-stimulated luminescence; Potency, µM (top dose mostly 46.3 µM), usual class: inhibitors; hit rate 1.6% among 76,000; calls by dose curve; also: nearly all actives have a fitted effect of over 60% in size
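HEK293 cells stably expressing human Npr1 and cGMP GloSensor pGS-40F, loaded 2 h with 2% GloSensor reagent, given compound 30 min at room temperature. Luminescence read before and 20 min after 0.1 nM hNppA.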
Hits are given with their value; n = inactive; u = inconclusive; x = no result shown; ! = not confirmed by another sample. Hits are enriched below; roughly 10% of the tested compounds scored in any of these assays. Unless noted, calls follow the shape of the dose curve; as a rule, active = well fitted curve in the direction sought with a large enough effect; inconclusive = small, poorly fitted or top-dose-only effect, or another doubt; inactive = no such curve, though single readings can be large; an effect the other way counts as inactive or inconclusive.

SMILES	NIH3T3 tox	FLuc inh	HEK cytotox	GPT2 inh	hNpr1 antagonist
O=C(NCc1ccc(C(F)(F)F)cc1)C1CCN(C(=O)c2ccc(-c3cccs3)cc2)CC1	7.1µM	x	32µM	x	x
COC1CCC(C(=O)N2CC(COc3ccccc3)C3(C2)CN(c2ccccc2)C3)CC1 (configuration not stated)	89.1µM	n	89.1µM	n	n
COc1cccc(-c2ccc(C(=O)NCCNC(=O)c3ccc(Cl)nc3)cc2)c1	n	x	u	x	x
COCC(=O)NC1CCN(C(=O)c2ccc(-c3ncccc3C#N)cc2)CC1	n	x	n	n	x
O=C(c1ccccn1)N1CCC(CCOc2ccccc2F)C1 (configuration not stated)	u	n	n	n	n
Cc1noc(C)c1-c1cc2cc(CN(C)C)oc2c(-c2ccc([S+](C)(=O)[O-])cc2)n1	u	n	u	n	n
CCCNC(=O)[C@@H]1Cc2cn(Cc3ccncc3)c3cccc(c23)[C@H](CC(C)C)N1	25µM	n	32µM	n	u
COc1ccccc1Nc1ccnc(N2CCC(C(=O)NCc3ccc4c(c3)OCO4)CC2)n1	u	x	u	n	x
CC1(C(=O)N2CCN(c3ccccn3)CC2)CCc2cnc(Nc3ccccc3)nc21 (configuration not stated)	u	n	112µM	n	n
COc1cccc(OCC(=O)c2ccc3c(c2)N(CCCC(=O)NCc2ccccc2)C(=O)CO3)c1	39.8µM	n	u	n	n
O=C(Nc1nc2c(s1)CCCC2)C1CC(=O)N(c2n[nH]c3ccccc23)C1 (configuration not stated)	n	n	u	n	n
COc1ccc(CN2C[C@H]3CN(Cc4ccc(Cl)cc4)CCN3C2=O)cc1	u	n	71µM	n	u
Cc1ccc(C(=O)NC2CCN(c3cnn(CC4CC4)c(=O)c3)CC2)cc1C	n	n	n	n	n
CN1C[C@@H](NS(=O)(=O)c2ccccc2)C[C@H]1c1nc(Cc2ccccc2)no1	u	n	u	n	n
CN(C)CCNC(=O)C1CCc2sc(C(=O)N3CCOCC3)cc2C1 (configuration not stated)	n	n	n	n	n
CC(C)N[C@H]1C[C@@H](Cc2cc(COc3ccccc3)on2)C1(C)C	50.1µM	n	63.1µM	n	n
O=C(NCCc1ccccc1F)c1nc2sccn2c1-c1ccccc1	u	x	u	n	x
C=CCNC(=O)c1coc(COc2ccc3c(c2)C(c2cccc(C)c2)N(C(=O)C2CC2)CC3)n1 (configuration not stated)	u	n	35.5µM	n	n
CCCCOc1ccc(-c2nc(C3CC(=O)N(C4CCCCC4)C3)no2)cc1 (configuration not stated)	31.6µM	n	44.7µM	n	u
O=C1CC2(CCN(Cc3cccs3)CC2)Oc2cc(Cl)ccc21	u	16µM!	u	n	n
CCNC(=O)OC1CN(C(=O)c2ccc(C(C)(C)C)cc2)CCC(=O)N(C)c2ccccc21 (configuration not stated)	n	x	u	n	x
CCCCn1c(=O)c(C(=O)N2CCCC(C)C2)nc2cccnc21 (configuration not stated)	n	x	n	n	x
COc1ccccc1-c1cc(C(=O)NCc2cccc(Cl)c2)nn2cccc12	u	x	45µM	n	x
O=C(Cc1cccc(Cl)c1)NCCNC(=O)c1cccc(-c2ccc(C(F)(F)F)cc2)c1	n	x	u	n	x
COc1ccc(C(=O)N2CCC3(CC2)CC(C(C)C)=NO3)cc1	100µM	n	n	n	n
SMILES	NIH3T3 tox	FLuc inh	HEK cytotox	GPT2 inh	hNpr1 antagonist
COc1ccc(CNC[C@H]2O[C@H](Cc3cc(-c4cccc(O)c4)on3)CC[C@@H]2O)cc1	u	n	u	n	n
c1cc(-c2cc3c(ccn3Cc3ccncc3)c(N3CCOCC3)n2)c2[nH]ncc2c1	u	n	89µM	u	n
CCCC(O)CN1CCC(=O)N(CC2CC2)Cc2ccccc21 (configuration not stated)	n	x	u	x	x
CC[C@H]1CN(C(=O)Nc2cccc(C(F)(F)F)c2)CC[C@H]1CC(=O)NCc1ccc(OC)cc1	u	n	40µM	n	u
O=C(c1ccccc1)N1CCC2(CC1)CCN(Cc1cccs1)c1ccccc1O2	u	n	u	n	n
O=C(NCCCc1ccccc1)c1n[nH]c2c1CN(C(=O)c1ccc(F)cc1F)CC2	u	n	79µM	n	n
COCCN1C(=O)[C@@H]2C[C@@H](CN2Cc2cnc3ccccc3c2)Oc2ccccc21	100µM	n	u	n	n
CCC1Oc2ccc(NS(=O)(=O)c3ccccc3)cc2CN(Cc2ccc(F)cc2)C1=O (configuration not stated)	u	n	35µM	n	n
COc1cccc(-c2cnc3[nH]cc(CC(N)=O)c3c2)c1	70.8µM	89.1µM	n	n	n
COc1cccc(-c2nc(N3CCOCC3)cc3c2CN(C)C3=O)c1	16µM	n	u	n	n
COc1ccc(C(=O)N2CCC3(CC(C(C)C)=NO3)C2)cc1 (configuration not stated)	n	x	n	n	x
Cn1cc(CN2Cc3ccc(C(=O)Nc4ccc(F)cc4)cc3OCC2=O)cn1	n	n	u	n	n
CN(CCCN1CCCCCC1)c1nc(-c2ccncc2)nc2c1cnn2C	31.6µM	n	u	n	n
COc1ccc(-c2cc(-c3cccnc3OC)cn3cncc23)cc1	35µM	n	u	n	n
COc1ccc(-c2[nH]nc3ncc(-c4ccccc4F)nc23)cc1F	50µM	n	u	n	n
O[C@@H]1C[C@@H](c2nc(-c3ccncc3)no2)N(Cc2ccc(F)cc2)C1	n	n	n	n	n
O=C(Nc1ccccc1Cl)N1CCCC2(C1)Nc1cccnc1NC2=NC1CCCC1 (configuration not stated)	45µM	n	u	u	n
O=c1cc(-c2cccnc2)oc2c(NCc3ccccc3)nccc12	22µM	u	u	u	n
Cc1cc(C)n(CCC(=O)N2c3ccccc3CC2c2noc(C3CCOCC3)n2)n1 (configuration not stated)	u	25µM	u	n	n
O=C1NC2(CCCN(Cc3ccc(C(F)(F)F)cc3)C2)COc2ccccc21 (configuration not stated)	u	n	u	n	n
COC(=O)[C@@H]1Cc2ncn(Cc3ccc(Cl)cc3)c2CN1CCCc1ccccc1	n	n	25µM	n	u
CC(=O)Nc1ccc(CN2CCC3(CC2)CC(c2cccnc2)=NO3)cc1	n	n	n	n	n
